Measured values published in paper PMC4336329 (PLoS ONE, 2015).
Hit rate of the full screen: of about 310,000 compounds, about 2,200 (0.71%) showed an effect of 50% or more. Effects have a minus sign here. The full list was thinned out, with strong results kept by preference.

These compounds were tested against human ether-à-go-go-related gene (hERG) potassium channel (human, UniProt Q12809) (assay: primary screen, population patch clamp on CHO cells stably expressing hERG; higher = less effect of the substance).
Sequence of human ether-à-go-go-related gene (hERG) potassium channel (Q12809 whole entry, looked up): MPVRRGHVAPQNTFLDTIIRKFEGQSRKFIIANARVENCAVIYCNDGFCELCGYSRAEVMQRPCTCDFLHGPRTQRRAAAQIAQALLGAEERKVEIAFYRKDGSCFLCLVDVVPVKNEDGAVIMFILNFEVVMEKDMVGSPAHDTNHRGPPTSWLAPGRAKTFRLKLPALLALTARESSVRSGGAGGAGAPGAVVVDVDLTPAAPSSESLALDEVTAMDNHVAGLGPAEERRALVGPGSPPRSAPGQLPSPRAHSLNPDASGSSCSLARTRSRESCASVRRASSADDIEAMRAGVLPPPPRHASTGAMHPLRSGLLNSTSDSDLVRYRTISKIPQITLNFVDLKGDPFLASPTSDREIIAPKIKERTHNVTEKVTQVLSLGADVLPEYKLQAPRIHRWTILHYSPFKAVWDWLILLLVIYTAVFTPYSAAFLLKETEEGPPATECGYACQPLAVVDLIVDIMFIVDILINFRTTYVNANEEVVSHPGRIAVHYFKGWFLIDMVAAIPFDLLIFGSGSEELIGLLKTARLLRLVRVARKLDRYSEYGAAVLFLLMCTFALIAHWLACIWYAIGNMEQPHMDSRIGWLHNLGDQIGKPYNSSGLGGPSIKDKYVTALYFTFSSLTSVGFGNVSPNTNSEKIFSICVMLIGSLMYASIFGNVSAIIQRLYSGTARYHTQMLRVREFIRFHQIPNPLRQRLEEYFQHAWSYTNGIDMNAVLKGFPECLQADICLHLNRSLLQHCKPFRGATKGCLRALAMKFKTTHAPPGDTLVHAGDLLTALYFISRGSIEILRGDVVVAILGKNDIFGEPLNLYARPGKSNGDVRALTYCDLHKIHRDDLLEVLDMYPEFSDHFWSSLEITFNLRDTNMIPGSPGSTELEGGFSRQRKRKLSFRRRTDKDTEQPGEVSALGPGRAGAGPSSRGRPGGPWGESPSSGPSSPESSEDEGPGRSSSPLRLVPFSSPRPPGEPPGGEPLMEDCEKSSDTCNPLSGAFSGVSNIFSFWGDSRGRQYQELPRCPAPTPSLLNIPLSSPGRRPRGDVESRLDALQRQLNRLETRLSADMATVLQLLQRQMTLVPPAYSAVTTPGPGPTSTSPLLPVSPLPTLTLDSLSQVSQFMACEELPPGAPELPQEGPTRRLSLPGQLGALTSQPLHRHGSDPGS

SMILES	hERG current change (%, negative = inhibition) at 1uM [%]
O=[N+]([O-])c1ccc(N(CC(O)CN2CCCCC2)S(=O)(=O)c2ccccc2)cc1 (stereo not drawn)	-79.5
CCOc1cc(/C=N/NC(=O)c2cccnc2)cc(Br)c1OCC(N)=O	-69.4
COc1ccc(CN2CCC(CO)(Cc3ccccc3C(F)(F)F)CC2)c(F)c1	-53
CC(=O)N1CCC(C(=O)Nc2ccccc2)(N(Cc2ccccc2)C(=O)c2cccnc2)CC1	17.6
COc1ccc(OC)c(NC(=O)CSc2nnc(CNC(=O)COc3ccc(Cl)cc3)o2)c1	2.4
CC1CCN(CC(C)OC(=O)c2ccc3c(c2)OCCO3)CC1.Cl (stereo not drawn)	3.75
CCN1CCc2nc3ccccc3c(C(=O)Nc3ccc(NC(C)=O)cc3)c2C1	12.4
CCN(CC(=O)NCc1ccc(Cl)cc1)C(=O)CCc1ccccc1	-19.8
COc1ccc(C(=O)N/C(=C\c2ccccc2)C(=O)N2CCOCC2)cc1	9.79
CC(C)(CN=C1NS(=O)(=O)c2ccccc21)CNC(=O)CN1C(=O)c2ccccc2C1=O	-1.01
N#Cc1ccc(CSc2nnc(-c3ccncc3)n2CCc2ccccc2)cc1	-78.2
O=C(CCC(=O)N1CCOc2ccc(Cl)cc21)NCCCN1CCOCC1	12.5
CC(=O)OC(C(=O)NC1CCCCC1)c1ccccc1 (stereo not drawn)	9.71
CC(=O)c1ccc(OCCCC(=O)Nc2cccc(S(=O)(=O)N3CCCCC3)c2)cc1	-3.68
Cc1cc(N2CCN(c3ccccn3)CC2)n2cc(-c3ccccc3)nc2n1	-65.4
COc1ccc(CN(C)CC2CCCN(CCc3ccc(F)cc3)C2)cc1OC (stereo not drawn)	-8.47
CCCN1C2CCCC1CC(NC(=O)c1ccc(F)cc1)C2 (stereo not drawn)	-29.7
Cc1ccc(N2CC(C(=O)Nc3ccc(S(=O)(=O)N4CCOCC4)cc3)CC2=O)cc1Cl (stereo not drawn)	7.84
Cc1cccc(NC(=O)CNC(=O)COc2ccc(-c3ccc(C#N)cc3)cc2)c1C	8.38
COc1ccc(CN2CCC(Cc3ccccc3)CC2)cc1OC.O=C(O)C(=O)O	-32.9
CC(=O)c1ccc2c(c1)OCCOCCOCCO2	12.3
Cc1nn(C(C)C(=O)Nc2ccc(Cl)cn2)c(C)c1[N+](=O)[O-] (stereo not drawn)	2.84
CCOC(=O)Cn1c(=O)oc2cc(S(=O)(=O)N(C)c3cccc(C)c3)ccc21	-1.77
O=C(NCCCO)/C(=C/c1ccc(-c2cccc([N+](=O)[O-])c2)o1)NC(=O)c1ccccc1	-4.53

SMILES	hERG current change (%, negative = inhibition) at 1uM [%]
CC(C)OC(=O)Cc1ccccc1	10.3
O=C(CSc1nc2ccccc2c(=O)[nH]1)N1CCN(c2ccccc2)CC1	12.9
C=CCn1c(SCC(=O)Nc2ccc(N3CCOCC3)cc2)nnc1-c1ccco1	8.51
COc1ccc(OCC(=O)Nc2cc(-c3nn4c(C)nnc4s3)ccc2C)cc1	3.66
Cc1c(C(=O)N2CCN(C(=O)c3ccco3)CC2)sc2nc(-c3ccc(F)cc3)cn12	-56.7
CCOc1ccc(OCC)c(S(=O)(=O)NNC(=O)c2c(C)nc3ccccn23)c1	5.91
Cc1cccc(OCC(=O)Nc2ccncc2)c1	6.41
CCCCNC(=O)[C@H]1C[C@H]1[C@@H](O)[C@H](CO)NC(=O)[C@H](Cc1ccccc1)NC(=O)OC(C)(C)C	11.5
CCS(=O)(=O)NCCCc1ccccc1	-5.33
COc1ccc(OCCN2CCN(C(=O)c3ccc(OC)c(OC)c3)CC2)cc1	-35.6
O=C(Cn1c(C(=O)N2CCN(C3CCCCC3)CC2)cc2sccc21)c1ccccc1	-47.5
CCOC(=O)C1(CCOc2ccccc2)CCN(Cc2cccs2)CC1	-32.6
Cc1ccccc1OCC(O)CN1CCN(CC(O)COc2ccccc2C)C(C)C1.O=C(O)C(=O)O (stereo not drawn)	-29
CCCCCCn1cc(C(=O)O)c(=O)c2ccccc21	-84.4
Cc1ccc(Cn2c(SCCN3CCCCC3)nc3c2c(=O)[nH]c(=O)n3C)cc1	-77.5
CCN1CCN(CCNC(=O)C2CCCN(Cc3nc(-c4cccc(Cl)c4)oc3C)C2)CC1 (stereo not drawn)	3.86
COc1ccc(C(=O)CSc2nnc(-c3cc4ccccc4cc3O)n2Cc2ccco2)cc1	-16.2
CC(C)(C)S(=O)(=O)c1cnc2c(-c3ccsc3)cnn2c1N	15.9
COc1cc(C2C(C(=O)c3cccs3)=C(O)C(=O)N2c2cc(C)on2)ccc1O (stereo not drawn)	2.84
CCOC(=O)/C=C1\SCC(=O)N1CC(=O)Nc1ccc(OC)c(OC)c1	12.2
COc1ccc(C(=O)C2CCCN(C3Cc4ccccc4C3)C2)cc1OC (stereo not drawn)	-33.2
Cc1ccc(NC(=S)/N=C(\N)Nc2nc(C)c3cc(C)c(C)cc3n2)cc1C	8.63
C(=NCCCN1CCOCC1)c1ccc2c(c1)OCO2	16.1
Nc1c(Cl)cc(C(=O)c2c3ccc(C(F)(F)F)cc3[n+]([O-])n2CCC[NH3+])cc1Cl.[Cl-]	-37.3

SMILES	hERG current change (%, negative = inhibition) at 1uM [%]
O=C(C1CC(=O)N(c2ccc(F)cc2)C1)N1CCN(c2ccc(F)cc2)CC1 (stereo not drawn)	-71.1
CN1/C(=C\C=O)C(C)(C)c2ccccc21	3.65
Cc1ccc(Cn2c(SCC(C)C)nc3c2c(=O)[nH]c(=O)n3C)cc1	9.48
CCOc1ccc(CN2CCN(Cc3cccc4c3OCO4)CC2CCO)cc1 (stereo not drawn)	-64.9
CCOC(=O)c1cnc2c(C(=O)OC)cccc2c1NCc1cccnc1	-55.5
Cn1c(N)c(C(=O)COC(=O)CCCOc2ccc(Cl)cc2Cl)c(=O)n(C)c1=O	16
Cc1cccc(OCC(=O)N2CCN(Cc3ccncc3)CC2)c1.O=C(O)C(=O)O	10.2
OCC1(CCc2ccccc2)CCN(C/C=C/c2ccccc2)CC1	-86.4
CCCCCCCCCCOC(=O)Cn1c(COc2ccc(Cl)cc2)[n+](C)c2ccccc21.[Cl-]	-79.1
CCN(CCCC(=O)c1ccc(F)cc1)CCc1ccccc1.Cl	-86.5
C#CCN(N(C)c1ncc(C(F)(F)F)cc1Cl)S(=O)(=O)c1ccc2ccccc2c1	14.3
Cc1ccc(NC(=O)c2ccsc2)cc1NS(C)(=O)=O	15.1
CCOC(=O)C1CCCN(Cc2ccc(OC)cc2OC)C1 (stereo not drawn)	-13.6
CC(Oc1ccccc1)C(=O)N=C1SC2CS(=O)(=O)CC2N1CCc1ccccc1 (stereo not drawn)	8.75
Cc1cccn2c(=O)c3cc(C(=O)NC4CCCC4)sc3nc12	2.15
COc1ccc(C2C=C(Nc3ccccc3)C(=O)N2c2ccccc2)cc1OC (stereo not drawn)	20.1
CCCCCN=Cc1c(C)[nH]n(-c2nc3ccccc3s2)c1=O	-16.9
COc1ccc2[nH]c(CN3CCN(CC=C(C)C)C(CCO)C3)c(C)c2c1 (stereo not drawn)	10.7
Cc1ccc(N2CCN(c3ncccc3[N+](=O)[O-])CC2)c(C)c1	17.2
CCOC(=O)c1cnc(N2CCN(C(=O)OCC)CC2)[nH]c1=O	13.9
O=C(NCCCn1ccnc1)/C(=C/c1ccc(Cl)cc1)NC(=O)c1ccccc1	-82.5
COc1cc(OC)cc(C(=O)NCC(=O)OC2CCCCC2=O)c1 (stereo not drawn)	-1.67
CCCOC(=O)C[N+](C)(C)CCOC1CC2CCC1(C)C2(C)C.[Br-] (stereo not drawn)	11.2
CC1CCCN(C(=O)CSc2cnc3ccccc3n2)C1 (stereo not drawn)	-9.88

SMILES	hERG current change (%, negative = inhibition) at 1uM [%]
CCOC(=O)C1(CCCc2ccccc2)CCN(Cc2cn(CC)nc2C)CC1	-59.8
COc1cccc(-c2nc(CS(=O)(=O)CC(=O)NCCCN3CCc4ccccc4C3)c(C)o2)c1	-56.3
CCCN1CCN(C(=O)c2ccc(-c3ccc([N+](=O)[O-])cc3)o2)CC1	-70.1
CCC(=O)N1CCN(CCN=CC2=C(O)CC(c3ccc(OC)cc3)CC2=O)CC1 (stereo not drawn)	8.12
Cc1nnc(NC(=O)c2c(F)c(F)c(F)c(F)c2F)s1	15.5
CC1CCc2nc(NC(=O)Cc3cccs3)sc2C1 (stereo not drawn)	12.7
Cl.OCCNc1nc(N2CCN(Cc3ccccc3)CC2)nc2ccccc12	-28.6
CCCCCCCCCCCCCCCC(=O)OC/C=C(C)/C=C/C=C(C)/C=C/C1=C(C)CCCC1(C)C	10.2
O=C(COc1ccc([N+](=O)[O-])cc1)N1CCc2ccccc2C1	-15
COc1ccccc1OCC(=O)N1CCCC(N2CCN(c3ccc(F)cc3)CC2)C1 (stereo not drawn)	4.57
O=C(COc1ccc([N+](=O)[O-])cc1)Nc1ccc(S(=O)(=O)N2CCOCC2)cc1	-55.1
O=C(N/C(=C\c1ccc(Cl)cc1)C(=O)N1CCOCC1)c1ccc([N+](=O)[O-])cc1	-88.2
Cc1ccc2oc(=O)c3cnn(CC(=O)N4CCCc5ccccc54)c3c2c1	4.39
CCOC(=O)c1cnc(-n2nc(C)cc2C)nc1Nc1ccc(O)cc1	14.2
N#Cc1ccccc1OCC(=O)N1N=C(c2cccs2)CC1c1ccco1 (stereo not drawn)	-1.57
Cc1cc(C(=O)CN2C(=O)NC3(CCCCC3)C2=O)c(C)n1-c1ccc2c(c1)OCO2	5.94
Cc1ccc(C(=O)N2CCN(c3ccc([N+](=O)[O-])cc3-n3cccc3)CC2)cc1	-16.4
CCOC(=O)C1CCN(CC(O)COc2ccc(C(C)=O)cc2)CC1.Cl (stereo not drawn)	-30.4
Cc1nc2ccc3nc(NC(=O)c4ccc5c(c4)OCCO5)sc3c2s1	9.46
CCOC(=O)c1cc(-c2ccccc2)sc1NC(=O)CSc1nnc(N)s1	2.01
COc1ccc(N2C(=O)CCC(C(=O)N3CCN(c4ccccn4)CC3)C2c2ccc(F)cc2)cc1 (stereo not drawn)	-21.3
